# An excerpt weighted towards active compounds, which were near 13% of everything screened.
# HCV inh = inhibitors of hepatitis C virus infection. Huh7.5.1 HCVcc-Cre infection, luciferase reporter, 44 h. Potency, µM (top dose mostly 41.8 µM), hits mostly inhibitors. 340,000 compounds, 3.4% hits. AID 651820
#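 Antiviral activity was scored by luciferase reporter output from cells infected with HCVcc-Cre (~0.5 moi) in presence of compound, 44 h infection period, cells seeded 1,000/well 4 h prior.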
# Pf growth 48h = inhibits P. falciparum growth in the first generation, 48 h. P. falciparum luciferase growth in erythrocytes, 48 h. Potency, µM (doses to about 28.7 µM), most hits filed as inhibitors. 310,000 compounds, 5.9% hits. AID 504832
#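 Read-out is firefly luciferase luminescence from an integrated reporter in P. falciparum, so falling signal marks reduced parasite growth. Infected erythrocytes were at 2% hematocrit and 0.1% parasitemia (final) in Albumax-supplemented RPMI 1640.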
# HCMV antiviral = blocks human cytomegalovirus replication. HFF cells, HCMV-luciferase reporter, 72 h; hits give low values. activity change, negative = inhibition, % at 57.5 µM. 410,000 compounds, 4.5% hits. AID 1259415; in the data active = activity change below about -60%; inconclusive = no clear call, values can overlap the other calls; inactive = above about -39%
#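 Cell-based, HFFs, 1000 cells/well, 16 h 37C; cpds in DMSO + HCMV-luc, MOI 1 PFU/cell; 72 h 37C; OneGlo luminescence after 5 min RT; norm. to buffer vs Salinomycin 10uM.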
# Pf growth 96h = P. falciparum growth inhibition at 96 hours | P. falciparum luciferase reporter growth, 96 h | Potency, µM (highest dose often 28.7 µM), usual class: inhibitors | 320,000 compounds, 6.9% hits
#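 Erythrocytes infected with luciferase-expressing P. falciparum were dispensed at 2% hematocrit and 0.05% parasitemia (final), then incubated with compounds 96 hours at 37 C in 5% CO2. Luminescence after detection reagent addition reported growth.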
# Numbers stand for hits; - = inactive; ? = inconclusive; . = no result given; [ ] = another dose, or the depositor's remark. Unless noted, calls come from the whole dose curve; as a rule, active = well fitted inhibition curve with a large enough effect; inconclusive = small, poorly fitted or top-dose-only effect, or another doubt; inactive = no such curve, though single readings can be large or run the other way.
SMILES,HCV inh,Pf growth 48h,HCMV antiviral,Pf growth 96h
O=C(CO/N=C/c1ccccc1)N1c2ccccc2Oc2ccccc21,-,12µM,-99,?
CC(C)N(Cc1ccccc1)S(=O)(=O)c1ccc(-n2cccn2)cc1,.,.,-,.
CCOC(=O)Cc1csc(NC(=O)c2c(-c3ccccc3)noc2C)n1,-,-,-,.
CCc1cccc(NC(=O)Cn2c(=O)n3nc(-c4cccc(F)c4)nc3c3ccccc32)c1,.,.,-,.
COc1ccccc1NC(=O)C1CCC(CNc2c(N3CCCCC3)c(=O)c2=O)CC1 (configuration not stated),-,-,-,-
O=C(N[C@H]1CC[C@@]23CCCN2C(=O)CCC[C@H]3[C@H]1Cc1ccccc1)c1ccccc1,.,.,-,.
O=c1c2ccccc2ncn1-c1cccc(Cl)c1,-,-,-,-
N/C(=N/OCc1cccc([N+](=O)[O-])c1)c1nonc1N,-,-,-60,-
CC(NC(=S)Nc1ccccc1OC(F)F)C(C)(C)C (configuration not stated),-,-,-65.2,-
COc1cccc(CNC(=O)c2ccc(F)c(S(=O)(=O)N3CCCCC3)c2)c1,.,.,-,.
Cc1nn(Cc2ccc(Cl)cc2)c(C)c1NC(=O)CSc1n[nH]c(C)c1[N+](=O)[O-],-,-,-,13.1µM
O=C(/C=C/c1ccccc1)NC1CCSC1=O (configuration not stated),-,-,-,10.4µM
CCOc1ccc(N=C2NC(=O)C(CC(=O)O)S2)cc1 (configuration not stated),-,-,-,-
Cc1[nH]c2ccccc2c1/C=C/c1nc2ccccc2c(=O)n1CCO,?,9.3µM,-,-[1.15 µM]
COc1ccc(-n2c(/C=C/c3c(C)[nH]c4ccccc34)nc3ccccc3c2=O)cc1,.,.,-,.
Cc1nn(Cc2ccc(Cl)cc2Cl)c(C)c1NC(=O)Cn1nc([N+](=O)[O-])c(Cl)c1C,?,-,-,-
CCCCN(CC)C(=O)c1cc2cc3ccc(OC)cc3nc2o1,?,12µM,-,5.2µM
COc1cc(C2N(c3ccccc3)CCN2c2ccccc2)ccc1OC(C)=O,-,-,-62.8,-
O=C(/C=C/c1ccco1)NCCc1ccc(F)cc1,-,-,-77.7,-
CC(CN1CCCC1)OC(=O)C(c1ccccc1)c1ccccc1 (configuration not stated),-,-,-,?
O=C(OC1CCN(CCCl)CC1)C(c1ccccc1)c1ccccc1,32µM,?,?,?
CN1CCN(Cc2cc(C(C)(C)C)c(O)c(C(C)(C)C)c2)CC1,-,.,-,-
Cc1ccc(NC(=O)CSc2nc3ccccc3c(=O)n2CCCN2CCCCC2)cc1Cl,2µM,-,-97,?
Cc1ccc(C(=O)NCC(c2ccco2)S(=O)(=O)c2ccc(Cl)cc2)cc1C (configuration not stated),.,.,-,.
Cc1cc(C(=O)C(=O)Nc2nnc(C(C)C)s2)c(C)n1-c1ccccc1,.,.,-87,.
SMILES,HCV inh,Pf growth 48h,HCMV antiviral,Pf growth 96h
Cc1cccn2c(Nc3ccc4c(c3)OCCO4)c(-c3ccc(Br)o3)nc12,.,.,-,.
O=C(NC(=S)Nc1ccccc1N1CCOCC1)c1cccs1,-,-,-72,-
O=C1OCC2=C1C(c1ccc3c(c1)OCO3)Sc1ccccc1N2 (configuration not stated),?,-,?,.
COc1ccc(OC)c(-c2cc(C(=O)Nc3cnn(Cc4ccc(Cl)cc4Cl)c3)no2)c1,.,.,-,.
CCCCNS(=O)(=O)c1ccc(S(=O)(=O)NCc2ccncc2)cc1,10µM,-,-72,-
CCOC(=O)N1CCC(NC(=O)c2ccccc2C(=O)O)CC1,-,5.9µM,-,-
O=C(COc1ccc(F)cc1)Nc1c(C(=O)N2CCC(N3CCCCC3)CC2)oc2ccccc12,?,?,-,?
CC(=O)Nc1ccc(OC(=O)N(C)c2ccccc2)cc1,-,-,-,-
Cc1cccc2nc(Cn3c(=O)n(-c4ccc(Cl)cc4)c(=O)c4c5c(sc43)CCC5)cc(=O)n12,.,.,-,.
C#CCOc1ccc(C2C3=C(COC3=O)Nc3cc4c(cc32)OCO4)cc1OC (configuration not stated),-,-,-82.3,?
COc1cc(NS(=O)(=O)c2ccc(NC(C)=O)cc2)nc(OC)n1,-,-,-,.
